Data published in PubChem BioAssay AID2289 (National Center for Advancing Translational Sciences (NCATS), 2010).
Among all 340,000 compounds or so, about 3,300 (0.97%) were called active. Another 9% or so got no clear call; they are omitted. Calls come from the whole dose curve; as a rule, active = well fitted inhibition curve with a large enough effect; inconclusive = small, poorly fitted or top-dose-only effect, or effect the other way; inactive = flat fitted curve, though single readings scatter. The list shows a part of the results.

Assay: qHTS Assay for Modulators of miRNAs and/or Inhibitors of miR-21; note: nearly all actives have a fitted effect of over 55% in size
Details: HeLa miR-21-FLuc reporter, luciferase luminescence, 48 h; actives lower the signal
Excerpt: MLSCN Grant: 1 R21 NS059478-01 Assay Provider: Qihong Huang, The Wistar Institute NCGC Assay Overview: MicroRNAs (miRNAs) are endogenously encoded small (~20-25 nucleotides), nonprotein-coding RNAs that are involved in post-transcriptional repression of target messenger RNAs (mRNAs) (Le and Hannon, 2004). Estimated to be involved in the regulation of 30% of all protein-coding mRNAs (Filipowicz et al., 2008), miRNAs play a significant role in many biological processes including cellular differentiation and tissue development (Ghildiyal and Zamore, 2009).
NCGC Assay Protocol Summary: Reagents: HeLa cells stably expressing firefly luciferase (FLuc) under the control of a CMV promoter (upstream) and a miR-21 binding sequence directly downstream of the gene. These cells endogenously express miR-21. Control compounds used were compound C3 (provided by collaborator), N6-phenyladenosine (MP Biomedicals, 0215379625), and DMSO. Assay Summary: 6uL of HeLa miR-21-FLuc cells in assay buffer (DMEM, Invitrogen #21063-029; 10% FBS, HyClone #SH30071.03) were dispensed at 2000cells/well (3.3 x 10^5 cells/mL) into Greiner solid-white TC-treated 1536-well plates using a Multidrop Combi (Thermo Fisher Scientific). Plates were incubated for one hour at 37 degree Celsius, 95% humidity, 5% CO2. These assay plates were then treated with 23nL of compound or DMSO using a Kalypsys pin tool, which allows for delivery of a 24-point titration of each compound to the assay plate, with a final compound concentration ranging from approximately 40uM to 5pM. Assay plates were then incubated for 48 hours. After incubation, plates were allowed to come to RT for one hour prior to delivery of 3uL of 3X luciferase detection reagent. After a 15 minute incubation to allow for cell lysis, luciferase activity was measured using a ViewLux CCD imager (PerkinElmer), with an average exposure time of 2-12 seconds. Keywords: NIH Roadmap, MLPCN, MLSMR, qHTS, miR-21, microRNA, firefly luciferase, FLuc.
Potency is the fitted concentration of half-maximal effect.

Potency, active:
CCCOc1ccc(/C=N/Nc2ccccc2[N+](=O)[O-])c(O)c1 0.0656 µM
O=[N+]([O-])c1ccc(N/N=C/c2cccc(O)c2O)cc1 6.56 µM
O=[N+]([O-])c1ccccc1N/N=C\c1ccccc1Cl 0.656 µM
O=[N+]([O-])c1ccccc1N/N=C/c1cccc(O)c1O 2.61 µM
COc1ccccc1/C=N\Nc1ccccc1[N+](=O)[O-] 1.04 µM
O=[N+]([O-])c1ccccc1NC(=S)N/N=C/c1ccc(O)c(O)c1 1.85 µM
O=C(CCS(=O)(=O)c1ccccc1)NC12CC3CC(CC(C3)C1)C2 2.07 µM
O=C(CCCc1ccccc1)NC12CC3CC(CC(C3)C1)C2 1.65 µM
CCCC(=O)N=C1SC2CS(=O)(=O)CC2N1c1ccc(-c2nc3ccc(C)cc3s2)cc1 (stereo not drawn) 2.93 µM
Cc1ccc2nc(-c3ccc(N4C(=NC(=O)CCC(=O)O)SC5CS(=O)(=O)CC54)cc3)sc2c1 (stereo not drawn) 3.29 µM
NNc1nc(-c2ccccc2Cl)nc2sc3c(c12)CCCC3 5.21 µM
Nc1nc(-c2cccnc2)nc2sc3c(c12)CCCC3 4.65 µM
NNc1nc(-c2ccccc2)nc2sc3c(c12)CCCC3 0.464 µM
CC1CCN(C(=O)c2ccc(NC(=O)c3nsc4ccccc34)cc2)CC1 1.85 µM
CC1CCN(C(=O)c2cccc(NC(=O)c3nsc4ccccc34)c2)CC1 7.36 µM
CCOC(=O)C1CCCN(C(=O)c2ccc(NC(=O)c3nsc4ccccc34)cc2)C1 (stereo not drawn) 3.69 µM
COC(=O)CCc1sc(Nc2ccccc2)nc1-c1ccc(OC)cc1 16.5 µM
COc1ccc(Nc2nc(C)c(-c3ccccc3)s2)cc1 6.56 µM
COc1ccc2nc(Nc3nc4cc5c(cc4s3)OCCO5)sc2c1 13.1 µM
COc1ccc2nc(Nc3ccc4c(c3)OCO4)sc2c1 4.65 µM
COc1ccc(Nc2nc3ccc(OC)cc3s2)cc1 3.69 µM
O=c1c2c(nc3cc(-c4ccc(F)cc4)[nH]n13)CCC2 1.04 µM
COC(=O)C1C(=O)C=C(Nc2ccc(F)cc2)CC1c1ccc(OC)cc1 (stereo not drawn) 10.4 µM
Cc1ccc2c(Cl)c(C(=O)NCCc3ccccc3)sc2c1 6.56 µM
Cc1cc(OCC(=O)N(C)C2CCCCC2)ccc1Cl 1.65 µM
Cc1cn(CCC(=O)Nc2ccccc2N2CCOCC2)c2ccccc12 9.27 µM
CCCS/C(N)=N/N=C/c1cc(C)ccc1O 1.47 µM
CC(C)Oc1ccc(CNC(=O)c2cc3ccccn3n2)cc1 6.56 µM
COc1cc(Cl)c(NC(=O)c2cc3ccccn3n2)c(OC)c1 6.56 µM
CCOc1ccc(CNC(=O)c2cc3ccccn3n2)cc1 7.36 µM
CN(C)c1ccc(-n2cc3c(=O)n(C)c(=O)n(C)c3c2)cc1 11.7 µM
COCc1cc(C)nc2sc(C(=O)Nc3nccs3)c(N)c12 13.1 µM
COCc1cc(C)nc2sc(C(=O)Nc3ccc(OC)cc3)c(N)c12 16.5 µM
COCc1cc(C)nc2sc(C(=O)Nc3cccc(OC)c3)c(N)c12 2.07 µM
Nc1c(-c2nc(-c3ccccc3Cl)no2)nnn1-c1ccccc1F 0.826 µM
CCc1ccccc1NC(=O)C(=O)c1cc(C)n(-c2ccccc2F)c1C 16.5 µM
CCOC(=O)c1c(C)oc2c1c(CN1CCN(CCO)CC1)c(O)c1ccccc12 10.4 µM
CCOC(=O)c1c(C)oc2c1c1c(c3ccccc32)OCN(CCCC(=O)O)C1 10.4 µM
CCOC(=O)c1c(C)oc2c1c(CN1CCN(C(=O)OCC)CC1)c(O)c1ccccc12 14.7 µM
CCOC(=O)c1c(C)oc2c1cc(O)c1ccccc12 5.21 µM
Oc1cccc(Nc2ncnc3c2oc2ccccc23)c1 5.21 µM
c1ccc(Nc2ncnc3c2oc2ccccc23)cc1 7.36 µM
Oc1ccc(Nc2ncnc3c2oc2ccccc23)cc1 13.1 µM
COc1ccccc1Nc1ncnc2c1oc1ccccc12 14.7 µM
c1ccc2c(c1)oc1c(Nc3ccc4c(c3)OCO4)ncnc12 1.65 µM
C=C1SC(=Nc2ccccc2Cl)N(C(=O)c2sc3ccccc3c2Cl)C1(C)C 13.1 µM
O=C(Nc1ccon1)c1sc2cc(F)ccc2c1Cl 1.65 µM
O=C(NC1=NCCS1)c1sc2cc(F)ccc2c1Cl 0.736 µM
CCCc1cc(C(=O)NCCc2ccccc2)no1 4.14 µM
CC(C)Cc1cc(C(=O)NCCc2ccccc2)no1 2.33 µM
CC(C)c1cc(C(=O)NCCc2ccccc2)no1 2.33 µM
Brc1ccc(C2=NC(Cc3ccccc3)CO2)cc1 (stereo not drawn) 14.7 µM
OC(COc1ccc2ccccc2c1Cl)CN1CCOCC1 (stereo not drawn) 10.4 µM
COc1ccc2oc(C(=O)c3ccccc3)c(N)c2c1 1.17 µM
COc1ccc(C(=O)c2oc3ccc(OC)cc3c2N)cc1 7.36 µM
Nc1c(C(=O)c2ccccc2)oc2ccc(Br)cc12 2.61 µM
CC1CN(C(=O)c2cccc(COc3ccc(Br)cc3)c2)CC(C)O1 (stereo not drawn) 2.93 µM
COc1ccc(OCc2cccc(C(=O)N3CCCC3)c2)cc1 1.47 µM
COc1ccc(OCc2cccc(C(=O)Nc3ccc(CN4CCCCC4)cc3)c2)cc1 2.07 µM
Cc1cc(NC(=O)c2cccc(COc3ccc(Br)cc3)c2)no1 1.04 µM
CCOc1ccc(N=C(C)C2=C(O)c3ccccc3C2=O)cc1 1.17 µM
O=Cc1c(N2CCN(c3ccccc3)CC2)nc2ccccn2c1=O 16.5 µM
COc1ccccc1N1CCN(c2nc3ccccn3c(=O)c2C=O)CC1 18.5 µM
O=C(/C=C/c1ccc(Cl)cc1Cl)N1CCc2ccccc21 0.521 µM
Cc1ccc(/C=C/C(=O)N2CCc3ccccc32)o1 2.93 µM
O=c1c(-c2ccc(O)cc2)coc2cc(OC3OC(CO)C(O)C(O)C3O)cc(O)c12 (stereo not drawn) 2.61 µM
CCN1CCN(c2cc3c(nn2)Oc2ccccc2N3C)CC1 7.36 µM
CCC(=O)Nc1ccc(N2CCC(C)CC2)cc1 18.5 µM
CC1CCN(c2ccc(NC(=O)c3ccc(Br)o3)cc2)CC1 0.656 µM
Nc1nc(CSc2ccccc2)nc(N2CCCCC2)n1 6.56 µM
Cc1ccccc1Nc1nc(N)nc(CSc2ccc(F)cc2)n1 1.31 µM
Cc1ccccc1Nc1nc(N)nc(CSc2ccccc2)n1 0.656 µM
Cc1c(Cl)cccc1Nc1nc(N)nc(CSc2ncccn2)n1 16.5 µM
CN1C(=O)/C(=C\c2cc(Br)cs2)c2ccccc21 16.5 µM
Cc1nn(-c2ccccc2)c(N)c1N=Nc1ccc2ccccc2c1 4.65 µM
Cc1nn(-c2ccccc2)c(N)c1N=Nc1cccnc1 11.7 µM
Cc1cccc(N=Nc2c(C)nn(-c3ccccc3)c2N)c1C 7.36 µM
Cc1snc2sc(C(=O)c3ccc(F)cc3)c(N)c12 5.21 µM
CC(=O)c1cccc(NC(=O)COC(=O)c2ccccc2C)c1 5.85 µM
Cc1cccc(C)c1OCC(=O)Nc1cccc(C(=O)O)c1 1.85 µM
CC(C)C(=O)Nc1ccc(C(=O)c2ccccc2)cc1 7.36 µM
CC(C)C(=O)Nc1ccc(-c2csc(-c3ccccc3)n2)cc1 2.33 µM
O=C(Nc1ccccc1Cl)c1csc(-c2cccnc2)n1 13.1 µM
CC(=O)Nc1ccc(-c2csc(-c3cccnc3)n2)cc1 1.17 µM
CC(C)C(=O)Nc1ccc(-c2nnc(-c3ccccc3)o2)cc1 0.261 µM
COC(=O)c1ccsc1NC(=O)CCc1ccccc1 7.36 µM
COc1ccc2cc(-c3csc(-c4cccnc4)n3)ccc2c1 3.29 µM
COc1ccc(-c2csc(-c3cccnc3)n2)cc1C 3.69 µM
c1cncc(-c2nc(-c3ccc4c(c3)OCO4)cs2)c1 1.65 µM
CC(=O)c1ccc(N=Nc2ccc(N(C)C)cc2)cc1 0.293 µM
CN(C)c1ccc(N=Nc2ccc(S(N)(=O)=O)cc2)cc1 1.17 µM
O=C(c1cc(-c2ccc(Br)cc2)on1)N1CCOCC1 0.585 µM
O=C(c1cc(-c2ccc(Br)cc2)on1)N1CCCCCC1 0.927 µM
COc1cccc(-c2noc(-c3ccc4c(c3)OCO4)n2)c1 0.261 µM
c1ccc(-c2noc(-c3ccc4c(c3)OCO4)n2)cc1 0.293 µM
COc1cc(/C=N/NC(=S)NC2CC3CCC2C3)ccc1O (stereo not drawn) 7.36 µM
COc1ccccc1OCCCn1c(=O)sc2ccccc21 9.27 µM
COc1cc(NC(=O)c2c(OC)cccc2OC)ccc1NC(=O)c1cc2ccccc2o1 5.21 µM
O=C(O)c1ccc(N/N=C/c2ccc(-c3ccccc3Cl)o2)cc1 0.293 µM
N#C/C(=C\c1c[nH]c2ccccc12)c1nnc2n1CCCCC2 18.5 µM
O=C(NCCc1c[nH]c2ccccc12)c1ccc(Cl)cc1 7.36 µM
CN(C)CCCNC(=O)c1ccc(/C=N/O)nc1 1.85 µM
COc1ccc(OCc2cc(C(=O)N3CCOCC3)no2)c(Cl)c1 2.07 µM
